Results from ChEMBL document CHEMBL1961873, “Compounds: GSK PKIS; Assays: Nanosyn kinase panel” (2012).

Tests used:
[1] = molecular target: Serine/threonine-protein kinase pim-2 (Homo sapiens) (UniProt Q9P1W9); details: at 1 µM;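 further: each value is a mean of the inhibition measurements against the kinase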
[2] = molecular target: Serine/threonine-protein kinase pim-3 (Homo sapiens) (UniProt Q86V86); details: at 0.1 µM
[3] = molecular target: Serine/threonine-protein kinase pim-3 (Homo sapiens) (UniProt Q86V86); details: at 1 µM
[4] = molecular target: T1, MAP kinase-activated protein kinase 5 (Homo sapiens) (UniProt Q8IW41); details: at 0.1 µM
T1 sequence (whole entry): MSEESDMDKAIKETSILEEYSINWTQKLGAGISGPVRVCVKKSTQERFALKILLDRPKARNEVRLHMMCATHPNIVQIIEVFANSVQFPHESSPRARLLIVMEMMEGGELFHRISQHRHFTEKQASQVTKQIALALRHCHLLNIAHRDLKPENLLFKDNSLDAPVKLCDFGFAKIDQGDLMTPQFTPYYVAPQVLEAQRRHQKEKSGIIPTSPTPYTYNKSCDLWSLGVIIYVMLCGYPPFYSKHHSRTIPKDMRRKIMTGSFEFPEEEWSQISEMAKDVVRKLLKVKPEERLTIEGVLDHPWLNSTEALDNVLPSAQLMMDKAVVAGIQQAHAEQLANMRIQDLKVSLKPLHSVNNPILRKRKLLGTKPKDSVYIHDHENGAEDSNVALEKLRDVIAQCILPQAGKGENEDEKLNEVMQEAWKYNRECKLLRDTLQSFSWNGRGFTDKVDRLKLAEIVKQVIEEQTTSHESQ

[5] = molecular target: T1, MAP kinase-activated protein kinase 5 (Homo sapiens); details: at 1 µM
[6] = molecular target: Serine/threonine-protein kinase SIK1 (Homo sapiens) (UniProt P57059); details: at 0.1 µM
Chain of Serine/threonine-protein kinase SIK1 (Homo sapiens) (P57059 whole entry): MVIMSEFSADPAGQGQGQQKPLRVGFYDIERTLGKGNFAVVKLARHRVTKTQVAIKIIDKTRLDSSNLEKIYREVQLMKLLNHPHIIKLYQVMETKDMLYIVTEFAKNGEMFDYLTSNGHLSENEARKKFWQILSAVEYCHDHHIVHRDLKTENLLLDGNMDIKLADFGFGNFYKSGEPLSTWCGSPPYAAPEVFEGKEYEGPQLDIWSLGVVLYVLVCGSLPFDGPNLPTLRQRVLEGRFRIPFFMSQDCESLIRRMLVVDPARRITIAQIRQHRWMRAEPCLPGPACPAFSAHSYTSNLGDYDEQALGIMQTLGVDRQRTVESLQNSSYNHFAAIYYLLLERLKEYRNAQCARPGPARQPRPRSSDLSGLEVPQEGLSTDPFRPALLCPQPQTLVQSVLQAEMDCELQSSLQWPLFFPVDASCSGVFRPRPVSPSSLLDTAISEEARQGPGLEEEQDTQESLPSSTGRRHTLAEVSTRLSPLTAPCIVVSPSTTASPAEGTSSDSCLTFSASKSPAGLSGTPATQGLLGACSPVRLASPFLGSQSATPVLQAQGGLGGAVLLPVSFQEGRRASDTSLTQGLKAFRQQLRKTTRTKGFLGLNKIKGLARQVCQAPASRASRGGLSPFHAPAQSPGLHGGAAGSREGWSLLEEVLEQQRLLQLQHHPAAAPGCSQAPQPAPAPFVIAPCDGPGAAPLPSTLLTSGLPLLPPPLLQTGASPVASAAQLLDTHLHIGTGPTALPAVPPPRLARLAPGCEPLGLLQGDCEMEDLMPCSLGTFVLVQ

[7] = molecular target: Serine/threonine-protein kinase SIK1 (Homo sapiens) (UniProt P57059); details: at 1 µM
[8] = molecular target: Serine/threonine-protein kinase SIK2 (Homo sapiens) (UniProt Q9H0K1); details: at 0.1 µM
Chain of Serine/threonine-protein kinase SIK2 (Homo sapiens) (Q9H0K1 whole entry, looked up): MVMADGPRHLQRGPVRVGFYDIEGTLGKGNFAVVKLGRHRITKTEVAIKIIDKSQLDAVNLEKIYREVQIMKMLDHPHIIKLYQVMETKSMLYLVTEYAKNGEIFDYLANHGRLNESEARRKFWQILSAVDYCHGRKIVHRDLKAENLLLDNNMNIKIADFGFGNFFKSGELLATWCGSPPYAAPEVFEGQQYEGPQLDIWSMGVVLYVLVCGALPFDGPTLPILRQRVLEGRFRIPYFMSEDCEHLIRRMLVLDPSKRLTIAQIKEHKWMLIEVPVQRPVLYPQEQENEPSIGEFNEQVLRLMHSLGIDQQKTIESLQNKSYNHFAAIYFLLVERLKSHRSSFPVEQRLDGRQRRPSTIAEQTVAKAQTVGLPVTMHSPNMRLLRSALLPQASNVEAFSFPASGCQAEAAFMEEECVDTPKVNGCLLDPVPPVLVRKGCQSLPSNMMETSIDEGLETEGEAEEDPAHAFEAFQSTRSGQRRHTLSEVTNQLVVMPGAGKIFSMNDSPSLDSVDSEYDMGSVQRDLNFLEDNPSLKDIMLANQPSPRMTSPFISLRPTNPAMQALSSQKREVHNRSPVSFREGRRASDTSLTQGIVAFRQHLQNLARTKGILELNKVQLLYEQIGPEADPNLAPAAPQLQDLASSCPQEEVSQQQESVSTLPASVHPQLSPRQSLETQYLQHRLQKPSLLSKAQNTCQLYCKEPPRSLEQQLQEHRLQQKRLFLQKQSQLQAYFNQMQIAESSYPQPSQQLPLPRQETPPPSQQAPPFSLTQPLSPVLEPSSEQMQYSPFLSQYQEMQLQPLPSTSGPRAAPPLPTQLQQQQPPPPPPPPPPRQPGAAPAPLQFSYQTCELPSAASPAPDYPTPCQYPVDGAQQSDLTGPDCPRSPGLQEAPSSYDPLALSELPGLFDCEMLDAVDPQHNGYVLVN

[9] = molecular target: Serine/threonine-protein kinase SIK2 (Homo sapiens) (UniProt Q9H0K1); details: at 1 µM
[10] = molecular target: T2, Serine/threonine-protein kinase TBK1 (Homo sapiens) (UniProt Q9UHD2); details: at 0.1 µM
T2 sequence (whole entry): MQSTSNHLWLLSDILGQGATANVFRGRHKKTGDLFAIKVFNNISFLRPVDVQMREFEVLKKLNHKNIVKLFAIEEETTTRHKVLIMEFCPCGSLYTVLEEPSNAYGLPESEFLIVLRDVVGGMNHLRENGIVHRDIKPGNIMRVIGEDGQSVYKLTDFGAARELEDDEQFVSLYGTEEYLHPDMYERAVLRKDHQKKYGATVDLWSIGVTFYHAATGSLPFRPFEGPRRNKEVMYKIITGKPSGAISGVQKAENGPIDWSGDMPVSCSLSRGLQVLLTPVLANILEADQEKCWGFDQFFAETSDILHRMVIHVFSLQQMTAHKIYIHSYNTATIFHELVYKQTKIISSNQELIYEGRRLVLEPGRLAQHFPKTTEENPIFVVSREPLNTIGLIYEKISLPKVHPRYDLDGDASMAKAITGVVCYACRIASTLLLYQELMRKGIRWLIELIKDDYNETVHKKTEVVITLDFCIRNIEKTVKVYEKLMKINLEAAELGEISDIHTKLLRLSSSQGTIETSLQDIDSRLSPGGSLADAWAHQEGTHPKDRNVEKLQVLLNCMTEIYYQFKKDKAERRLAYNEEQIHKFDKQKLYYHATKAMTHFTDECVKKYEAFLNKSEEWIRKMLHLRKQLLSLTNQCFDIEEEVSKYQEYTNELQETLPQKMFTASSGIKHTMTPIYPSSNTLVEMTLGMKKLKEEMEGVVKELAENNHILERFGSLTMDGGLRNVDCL

[11] = molecular target: T2, Serine/threonine-protein kinase TBK1 (Homo sapiens); details: at 1 µM
[12] = molecular target: T3, Testis-specific serine/threonine-protein kinase 1 (Homo sapiens) (UniProt Q9BXA7); details: at 0.1 µM
T3 sequence (whole entry): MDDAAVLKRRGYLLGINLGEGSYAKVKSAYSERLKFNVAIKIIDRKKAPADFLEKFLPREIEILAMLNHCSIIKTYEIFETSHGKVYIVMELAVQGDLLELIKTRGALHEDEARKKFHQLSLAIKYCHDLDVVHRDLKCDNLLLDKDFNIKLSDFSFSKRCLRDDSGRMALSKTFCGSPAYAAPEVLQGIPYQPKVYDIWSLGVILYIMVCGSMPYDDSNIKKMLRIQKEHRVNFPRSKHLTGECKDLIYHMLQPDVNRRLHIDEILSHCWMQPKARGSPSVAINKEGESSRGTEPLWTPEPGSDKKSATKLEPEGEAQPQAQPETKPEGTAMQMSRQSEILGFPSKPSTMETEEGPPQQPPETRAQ

[13] = molecular target: T3, Testis-specific serine/threonine-protein kinase 1 (Homo sapiens); details: at 1 µM
[14] = molecular target: T4, Testis-specific serine/threonine-protein kinase 2 (Homo sapiens) (UniProt Q96PF2); details: at 0.1 µM
T4 sequence (whole entry): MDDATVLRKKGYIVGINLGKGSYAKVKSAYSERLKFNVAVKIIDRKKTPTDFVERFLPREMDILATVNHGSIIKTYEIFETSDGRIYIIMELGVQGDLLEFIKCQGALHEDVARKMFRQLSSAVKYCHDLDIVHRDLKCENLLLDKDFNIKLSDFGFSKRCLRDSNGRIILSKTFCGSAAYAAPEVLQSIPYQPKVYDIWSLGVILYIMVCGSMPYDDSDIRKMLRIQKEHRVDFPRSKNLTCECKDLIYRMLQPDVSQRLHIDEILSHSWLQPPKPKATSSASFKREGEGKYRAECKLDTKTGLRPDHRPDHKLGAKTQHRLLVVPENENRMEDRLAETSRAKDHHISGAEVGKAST

[15] = molecular target: T4, Testis-specific serine/threonine-protein kinase 2 (Homo sapiens); details: at 1 µM
[16] = molecular target: Casein kinase I isoform alpha (Homo sapiens) (UniProt P48729); details: at 0.1 µM
Chain of Casein kinase I isoform alpha (Homo sapiens) (P48729 2-337 limits assumed): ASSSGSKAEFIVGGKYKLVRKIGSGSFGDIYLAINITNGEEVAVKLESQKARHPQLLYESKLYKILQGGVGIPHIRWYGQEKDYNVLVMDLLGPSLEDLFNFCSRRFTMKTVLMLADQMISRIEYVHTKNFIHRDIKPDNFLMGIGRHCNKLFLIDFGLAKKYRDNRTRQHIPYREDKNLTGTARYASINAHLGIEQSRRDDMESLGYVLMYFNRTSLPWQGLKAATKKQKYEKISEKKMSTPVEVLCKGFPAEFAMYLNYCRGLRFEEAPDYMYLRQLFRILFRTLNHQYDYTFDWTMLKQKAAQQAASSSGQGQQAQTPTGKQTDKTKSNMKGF

[17] = molecular target: Casein kinase I isoform alpha (Homo sapiens) (UniProt P48729); details: at 1 µM
[18] = molecular target: Casein kinase I isoform gamma-1 (Homo sapiens) (UniProt Q9HCP0); details: at 0.1 µM
Chain of Casein kinase I isoform gamma-1 (Homo sapiens) (Q9HCP0 whole entry, looked up, canonical isoform): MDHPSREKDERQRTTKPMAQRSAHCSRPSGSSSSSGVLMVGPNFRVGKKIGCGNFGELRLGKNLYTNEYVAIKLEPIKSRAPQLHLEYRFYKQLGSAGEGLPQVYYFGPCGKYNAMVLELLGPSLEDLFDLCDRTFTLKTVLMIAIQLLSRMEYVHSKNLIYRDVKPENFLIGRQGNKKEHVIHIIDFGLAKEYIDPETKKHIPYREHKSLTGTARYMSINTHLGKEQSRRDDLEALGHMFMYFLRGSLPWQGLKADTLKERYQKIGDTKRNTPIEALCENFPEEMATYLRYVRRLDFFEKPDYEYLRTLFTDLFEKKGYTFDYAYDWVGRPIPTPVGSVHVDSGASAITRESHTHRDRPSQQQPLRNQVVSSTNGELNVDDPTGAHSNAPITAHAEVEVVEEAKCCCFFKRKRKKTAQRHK

[19] = molecular target: Casein kinase I isoform gamma-1 (Homo sapiens) (UniProt Q9HCP0); details: at 1 µM
[20] = molecular target: Casein kinase I isoform gamma-2 (Homo sapiens) (UniProt P78368); details: at 0.1 µM;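 further: values are mean inhibition figures reported as part of the GSK PKIS dataset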
Chain of Casein kinase I isoform gamma-2 (Homo sapiens) (P78368 whole entry, looked up, canonical isoform): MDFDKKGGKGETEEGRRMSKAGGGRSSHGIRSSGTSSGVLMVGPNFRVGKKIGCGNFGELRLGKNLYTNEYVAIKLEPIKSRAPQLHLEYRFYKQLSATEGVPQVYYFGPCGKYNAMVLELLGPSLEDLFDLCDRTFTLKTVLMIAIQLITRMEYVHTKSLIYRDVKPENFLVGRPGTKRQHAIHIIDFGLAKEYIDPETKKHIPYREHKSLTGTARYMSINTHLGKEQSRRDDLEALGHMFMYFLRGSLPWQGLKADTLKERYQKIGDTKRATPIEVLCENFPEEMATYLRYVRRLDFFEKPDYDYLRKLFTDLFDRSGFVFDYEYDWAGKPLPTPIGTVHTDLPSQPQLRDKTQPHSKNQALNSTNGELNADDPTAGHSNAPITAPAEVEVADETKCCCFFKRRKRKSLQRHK

Chain of Serine/threonine-protein kinase pim-2 (Homo sapiens) (Q9P1W9 whole entry, looked up): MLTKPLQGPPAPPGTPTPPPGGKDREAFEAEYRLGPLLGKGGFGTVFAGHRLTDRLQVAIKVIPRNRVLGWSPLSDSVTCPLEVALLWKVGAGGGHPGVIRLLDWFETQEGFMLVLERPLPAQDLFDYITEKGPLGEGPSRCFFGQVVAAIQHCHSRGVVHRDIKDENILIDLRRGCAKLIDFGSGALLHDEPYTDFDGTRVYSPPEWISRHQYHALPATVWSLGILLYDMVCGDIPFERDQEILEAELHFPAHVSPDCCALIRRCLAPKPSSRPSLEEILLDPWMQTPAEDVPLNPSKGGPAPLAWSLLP

| SMILES | inhibition [1] | inhibition [2] | inhibition [3] | inhibition [4] | inhibition [5] | inhibition [6] | inhibition [7] | inhibition [8] | inhibition [9] | inhibition [10] | inhibition [11] | inhibition [12] | inhibition [13] | inhibition [14] | inhibition [15] | inhibition [16] | inhibition [17] | inhibition [18] | inhibition [19] | inhibition [20] |
| --- | --- | --- | --- | --- | --- | --- | --- | --- | --- | --- | --- | --- | --- | --- | --- | --- | --- | --- | --- | --- |
| N#Cc1ccc(Oc2nccc(-c3c(-c4ccc(F)cc4)ncn3C3CCNCC3)n2)cc1 | 0.58% | 0.29% | 0.8% | 1.34% | 1.48% | 5.1% | 7.69% | 2.82% | 9.93% | 1.69% | 3.03% | 3.77% | 4.18% | 1.71% | 4.59% | 4.15% | 10.1% | 3.79% | 5.9% | 3.52% |
| COC(=O)Nc1nc2ccc(Sc3ccc(NC(=O)Nc4cc(C(F)(F)F)ccc4F)cc3)cc2[nH]1 | -0.09% | 1.76% | 2.48% | 0.03% | -0.97% | 3.94% | 0.98% | 4.86% | 0.47% | -0.64% | 2.38% | -0.48% | -2.84% | -0.2% | -1.84% | -0.33% | 1.98% | -0.12% | 0.47% | -0.85% |
| CN(c1ccc(NC(=O)Nc2c(Cl)cccc2Cl)cc1)c1ccnc(Nc2cccc(CS(C)(=O)=O)c2)n1 | 0.1% | 1.1% | 3.85% | 1.58% | 1.46% | 5.71% | 13.3% | 9.6% | 10.2% | 3.74% | 8.89% | 1.9% | 3.33% | 0.55% | 1.93% | 1.15% | 1.15% | 0.39% | 1.32% | 1.06% |
| NC(=O)c1cc(-c2ccc(F)cc2)cc(-c2ccncc2)c1N | -1.22% | -0.69% | -5.17% | 1.11% | 2.54% | 4.79% | 9.72% | 7.37% | 8.31% | 3.66% | 2.04% | 3.98% | 5.61% | 2.71% | 4.29% | 6.79% | 2.14% | 4.19% | 4.95% | 3.82% |
| Cc1ccc(C(=O)NC2CCC2)cc1-c1ccc(C(=O)NCC2CC2)cc1 | -0.13% | -0.5% | 0.14% | 0.63% | -0.21% | 6.34% | 3.12% | 1.33% | 0.45% | 1.61% | 2.24% | 2.11% | 1.32% | 0.09% | -0.03% | 3.36% | 6.49% | 2.64% | 3.13% | 1.72% |
| COc1cc2ncn(-c3cc(OCc4ccccc4C(F)(F)F)c(C(C)=O)s3)c2cc1OC | 0.86% | 0.65% | -0.5% | 1.07% | 0.82% | -0.57% | 5.68% | -0.99% | 7.06% | 2.89% | 2.12% | 2.55% | 3.05% | 1.34% | 1.53% | 3.35% | 2.73% | 2.77% | 3.34% | 2.24% |
| C[C@@H](Oc1cc(-n2cnc3ccc(OC4CCN(C)CC4)cc32)sc1C(N)=O)c1ccccc1Cl | -3.56% | 8.14% | 45% | 1.31% | 1.54% | 3.1% | 19.3% | 6.72% | 14% | 4.61% | 4.33% | 4.11% | 10.3% | 2.61% | 1.72% | 4.09% | 6.16% | 0.61% | -0.21% | 0.26% |
| C/C(Nc1ccc(S(N)(=O)=O)cc1)=C1/C(=O)Nc2ccccc21 | 0.33% | 0.02% | 1.7% | -0.26% | 1.08% | -7.25% | -0.38% | -6.72% | -0.55% | 0.77% | 4.75% | 0.79% | 5.46% | -0.65% | 1.13% | 2.64% | 8.53% | -0.74% | 6.33% | 1.03% |
| NC(=O)c1cc(-c2ccncc2)cc(-c2ccccc2)c1N | 0.75% | -4.72% | -1.81% | 1.31% | 2.24% | 5.39% | 24% | 7.44% | 14.2% | 3.5% | 9.27% | 3.7% | 5.71% | 2.4% | 1.64% | 4.55% | 7.76% | 4.75% | 5.37% | 3.86% |
| NS(=O)(=O)c1ccc(N/N=C2\C(=O)Nc3ccc(C(=O)NCCCn4ccnc4)cc32)cc1 | 7.42% | 3.06% | 18.9% | 1.4% | 4.54% | 7.49% | 13.9% | 9.61% | 12.7% | 3.93% | 30.4% | 7.1% | 13.3% | 4.07% | 6.71% | 3.95% | 6.05% | 5.08% | 10.8% | 4.43% |
| NS(=O)(=O)c1ccc(N/N=C2\C(=O)Nc3ccc(-c4cnco4)cc32)cc1 | 24.5% | 1.42% | 15.5% | 1.08% | 3.26% | 1.71% | 14.3% | -1.16% | 7.34% | 7.17% | 38.4% | 2.73% | 12.4% | 0.01% | 1.76% | 0.46% | 3.06% | -2.5% | -1.7% | -2.15% |
| C#Cc1cccc(Nc2ncnc3ccc(OCCCCNCCS(C)(=O)=O)cc23)c1 | -1.09% | 6.18% | 36.2% | 2.33% | 2.73% | 8.26% | 38.7% | 5.71% | 27.5% | 1.72% | 8.32% | 6.03% | 6.34% | 2.32% | 2.71% | 2.51% | 7.93% | 0.79% | 1.77% | 0.57% |
